About 3,200 (1.1%) of roughly 290,000 compounds were called active. The sample as a whole holds a higher share of actives than the screen did. Unmarked numbers belong to inactive results. Cut-off read from the data, not from the text of the source: active = inhibition above about 60%; inactive = the rest.
target: Phosphoethanolamine/phosphocholine phosphatase (Homo sapiens) (UniProt Q8TCT1); assay: PubChem AID 1565; conditions: recombinant PHOSPHO1, absorbance phosphatase assay; at 13.3 µM; stronger effect = higher value
Sequence (Q8TCT1 whole entry, looked up): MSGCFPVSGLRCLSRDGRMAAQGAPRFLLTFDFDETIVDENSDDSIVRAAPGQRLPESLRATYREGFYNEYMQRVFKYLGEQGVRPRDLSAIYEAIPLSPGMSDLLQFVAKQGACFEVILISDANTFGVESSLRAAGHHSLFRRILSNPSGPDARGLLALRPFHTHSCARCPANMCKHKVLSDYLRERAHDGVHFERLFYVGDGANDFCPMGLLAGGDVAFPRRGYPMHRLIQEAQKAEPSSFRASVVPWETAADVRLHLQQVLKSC

| SMILES | inhibition |
| --- | --- |
| CN(c1ccccc1)S(=O)(=O)c1ccc2[nH]c(=O)[nH]c2c1 | 2.8% |
| NC(=S)c1ccc(C(N)=S)o1 | 95.9% (active) |
| Cc1cc(NC(=O)CCC(=O)N(Cc2ccccc2)C(C(=O)NC2CCCC2)c2ccc(C)o2)no1 (stereo unspecified) | 46.2% |
| CCC(C(=O)OC)n1cnc2c(oc3ccccc32)c1=O (stereo unspecified) | 1% |
| CCOC(=O)c1ccc(NC2Nc3cc(C)nn3S2)cc1 (stereo unspecified) | 62.2% (active) |
| CCOC(=O)N1CCN(CCC(=O)Nc2ccccc2)CC1 | 44.4% |
| O=C(CCN1C(=O)[C@@H]2Cc3ccccc3CN2C1=O)NCCc1ccccc1 | 38.2% |
| CSc1ccc(/C=N\NC(=O)COc2ccc(Cl)cc2Br)cc1 | -15.7% |
| O=C(CSCc1cccs1)N1CCCC1 | 31% |
| Cc1ccc(NC(=O)C2CCN(S(=O)(=O)c3ccc4c(c3)NC(=O)CO4)CC2)cc1C | 26.1% |
| O=C(CSc1nnc(-c2ccco2)n1CC1CCCO1)c1ccccc1 (stereo unspecified) | 69.4% (active) |
| S=c1[nH]nc(COc2ccccc2)n1-c1ccccc1 | -11.2% |
| COc1cc2[nH]c(=S)n(Cc3ccc(C)o3)c(=O)c2cc1OC | 69.6% (active) |
| O=C(c1ccc(OC2CCN(Cc3ccccn3)CC2)cc1)N1CCCCCC1 | 32.8% |
| CC(C)(C)c1ccc(/C=C/C(=O)NCCCn2ccnc2)cc1 | 33.7% |
| Cc1nn(C(C)C(=O)NCCC2=CCCCC2)c(=O)c2nn(-c3ccccc3)c(C)c12 (stereo unspecified) | 54.1% |
| CCn1c(COc2c(C)cccc2C)nnc1SCc1nc2ccccc2c(=O)[nH]1 | 29.2% |
| Cc1noc(C)c1CSCC(=O)N(CCC(C)C)c1c(N)n(Cc2ccccc2)c(=O)[nH]c1=O | 9.8% |
| O=C(c1cccc(F)c1)N1CCC(O)(c2cccnc2)CC1 | 36.6% |
| Cc1ccc(OCc2n[nH]c(=S)n2-c2ccc(C)cc2)cc1 | -0.8% |
| Brc1ccc(-c2nnc(-c3ccccc3)o2)o1 | -10.5% |
| COc1ccccc1C(=O)N1C(CC(=O)Nc2ccccc2C)C(=O)NC2CCCCC21 (stereo unspecified) | 17.1% |
| CCOC(=O)C1(CCOC)CCN(Cc2cc3ccccc3s2)CC1 | 3.1% |
| COc1ccc(CC(=O)N[C@@H](CCSC)c2nc3ccccc3[nH]2)cc1 | 12.4% |
| O=C(c1ccccc1)N1CCC(CC2CC(c3ccc(Cl)cc3)=NO2)(C(=O)NCC2CCCCC2)CC1 (stereo unspecified) | -1.7% |
| Cn1cc(Cl)c(C(=O)NNC(=S)Nc2cccc(Cl)c2)n1 | -35.3% |

Source: PubChem BioAssay AID1565 (Sanford-Burnham Center for Chemical Genomics, 2009)
